This passage reports outcome and AC50 results from PubChem BioAssay (EPA / NIEHS).

Records with an inconclusive call do not appear. Active and inactive are the calls of the source. Rule for the calls, unless noted: active = hit-call score of the fitted dose curve at least 0.9, where 1 is the maximum; inactive = score below 0.9.

The nature of experiment [1]: BSK_LPS_PGE2: BioMAP Diversity Plus: LPS Assay for Prostaglandin E2 (PGE2) Biomarker Activity (AID 2283082).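 For AC50: secreted prostaglandin E2 measured by ELISA in LPS-stimulated co-culture.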 To be noted: primary human HUVEC with PBMC; actives raise or lower the signal. In short, it runs like this:
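Compounds were added to the LPS co-culture of endothelium and PBMC, and PGE2 was measured by ELISA after 24 h. Responses in either direction were fitted with DMSO as baseline.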

Read-out in experiment [2]: Macrophage colony-stimulating factor (MCSF), CSF1 (gene 1435)
Briefly: BSK_LPS_MCSF: BioMAP Diversity Plus: LPS Assay for Macrophage colony-stimulating factor (MCSF) Biomarker Activity (AID 2283083). To be noted: primary human HUVEC with PBMC; actives raise or lower the signal. In short, it runs like this:
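HUVEC + PBMC co-culture (human primary), 24 h post-dose; M-CSF by ELISA; gain/loss of signal fitted bidirectionally vs DMSO baseline.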

Read-out in experiment [3]: Tissue Factor, F3 (gene 2152)
The experiment can be described thus: BSK_LPS_TissueFactor: BioMAP Diversity Plus: LPS Assay for Tissue Factor Biomarker Activity (AID 2283084). Conditions: primary human HUVEC with PBMC; actives raise or lower the signal. A digest of the protocol: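 HUVEC/PBMC co-culture, LPS-activated; CD142 ELISA read 24 h post-dose; bidirectional curve fit vs DMSO negative control.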

Read-out in experiment [4]: Tumor necrosis factor (Homo sapiens) (UniProt P01375)
Briefly: BSK_LPS_TNFa: BioMAP Diversity Plus: LPS Assay for Tumour Necrosis Factor alpha (TNFa) Biomarker Activity (AID 2283085).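 For AC50: TNFa protein level quantified by ELISA in the co-culture.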 Conditions: primary human HUVEC with PBMC; actives raise or lower the signal. In short, it runs like this:
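Cells (umbilical vein endothelium plus peripheral blood mononuclear cells) were dosed with chemical, incubated 24 h, then TNFa was quantified by ELISA; values derive from bidirectional fitting with DMSO as baseline.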

Read-out in experiment [5]: Vascular cell adhesion molecule 1 (VCAM1), VCAM1 (gene 7412)
The experiment can be described thus: BSK_LPS_VCAM1: BioMAP Diversity Plus: LPS Assay for Vascular cell adhesion molecule 1 (VCAM1) Biomarker Activity (AID 2283086). To be noted: primary human HUVEC with PBMC; actives raise or lower the signal. A digest of the protocol:
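Cells are dosed in an LPS-stimulated endothelial/mononuclear co-culture and, after 24 h, VCAM-1 is quantified by ELISA. Activity in either direction is fitted relative to the DMSO negative control.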

Read-out in the next experiment: CD38, CD38 (gene 952)
The experiment can be described thus: BSK_SAg_CD38: BioMAP Diversity Plus: SAg Assay for CD38 Biomarker Activity (AID 2283087). Conditions: primary human HUVEC with PBMC; actives raise or lower the signal. A digest of the protocol:
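CD38 quantified by ELISA (fluorescence) in a superantigen-activated endothelial cell–PBMC co-culture at 24 h post-dose. Activity fitted in both directions relative to DMSO; parallel SRB and Alamar Blue cytotoxicity read-outs.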

Read-out in the next experiment: CD40, CD40 (gene 958)
Briefly: BSK_SAg_CD40: BioMAP Diversity Plus: SAg Assay for CD40 Biomarker Activity (AID 2283088). Conditions: primary human HUVEC with PBMC; actives raise or lower the signal. In short, it runs like this: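 HUVEC/PBMC co-culture, 24 h post-dose; CD40 by ELISA, fluorescence intensity; bidirectional fit vs DMSO negative control.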

Read-out in another experiment: CD69, CD69 (gene 969)
Briefly: BSK_SAg_CD69: BioMAP Diversity Plus: SAg Assay for CD69 Biomarker Activity (AID 2283089).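 For AC50: cell surface CD69 protein quantified by ELISA with fluorescence detection.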 To be noted: primary human HUVEC with PBMC; actives raise or lower the signal. A digest of the protocol:
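Endothelial/PBMC co-culture; chemical added; 24 h incubation; CD69 ELISA with fluorescence detection; bidirectional fit vs DMSO.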

Read-out in experiment [6]: Monocyte Chemoattractant Protein-1 (MCP1), CCL2 (gene 6347)
Briefly: BSK_SAg_MCP1: BioMAP Diversity Plus: SAg Assay for Monocyte Chemoattractant Protein-1 (MCP1) Biomarker Activity (AID 2283090). To be noted: primary human HUVEC with PBMC; actives raise or lower the signal. In short, it runs like this: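 Values derive from bidirectional fitting of ELISA-measured MCP1 against DMSO controls. Readings were taken 24 h after dosing human vascular endothelial cells co-cultured with peripheral blood mononuclear cells under superantigen stimulation.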

Read-out in experiment [7]: E-selectin (Homo sapiens) (UniProt P16581)
Briefly: BSK_SAg_Eselectin: BioMAP Diversity Plus: SAg Assay for Eselectin Biomarker Activity (AID 2283091). To be noted: primary human HUVEC with PBMC; actives raise or lower the signal. A digest of the protocol:
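E-selectin ELISA readout at 24 h post-dosing in human umbilical vein endothelial cell/PBMC co-culture; gain or loss of signal fitted relative to DMSO baseline.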

Read-out in experiment [8]: Monokine induced gamma interferon (MIG), CXCL9 (gene 4283)
Briefly: BSK_SAg_MIG: BioMAP Diversity Plus: SAg Assay for Monokine induced gamma interferon (MIG) Biomarker Activity (AID 2283092). Conditions: primary human HUVEC with PBMC; actives raise or lower the signal. A digest of the protocol: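 Measures CXCL9 protein by ELISA in a human vascular primary-cell co-culture (umbilical vein endothelium with PBMC) 24 h after chemical addition. Activity is scored up or down from the DMSO control.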

Experiment [9] can be described thus: BSK_SAg_PBMCCytotoxicity: PBMC Cytotoxicity Assessment in the BioMAP Diversity Plus: SAg Assay (AID 2283093).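 For AC50: PBMC superantigen activated with SEB plus TSST-1 one hour after compound addition.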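 Note: fitted both ways against DMSO so a hit may be loss or gain of signal.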 To be noted: primary human HUVEC with PBMC. A digest of the protocol:
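PBMC viability by Alamar Blue reduction, fluorescence read at 546/580 nm after 6 h dye exposure. Cells were dosed 1 h before SEB plus TSST-1 activation (20 ng/mL final each), then held 90 h; endothelial/PBMC human co-culture.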

Read-out in experiment [10]: Interleukin-8 (IL8), CXCL8 (gene 3576)
The experiment can be described thus: BSK_SAg_IL8: BioMAP Diversity Plus: SAg Assay for Interleukin-8 (IL8) Biomarker Activity (AID 2283094). To be noted: primary human HUVEC with PBMC; actives raise or lower the signal. In short, it runs like this:
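Chemicals were dosed onto a human endothelial–PBMC co-culture, and IL-8 was quantified by ELISA after 24 h. Both increases and decreases were fitted relative to DMSO.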

Experiment [11] can be described thus: BSK_SAg_Proliferation: Cell Proliferation Assessment in the BioMAP Diversity Plus: SAg Assay (AID 2283095).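 Note: relative cell number as total protein by SRB absorbance in sub-confluent culture.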 To be noted: primary human HUVEC with PBMC. A digest of the protocol:
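Absorbance of sulforhodamine B at 560 nm reports total protein in a human vascular endothelial/PBMC co-culture after 96 h chemical exposure. Gain or loss of signal is fitted in both directions against DMSO.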

In experiment [12] the target is human CYP2A6, CYP2A6 (gene 1548) (UniProt P11509). The experiment can be described thus: NVS_ADME_hCYP2A6: NovaScreen (NVS) CYP450-related Enzyme Activity (ADME) Assay for human CYP2A6 (AID 2283099; active = hit-call score of the fitted dose curve at least 0.9, where 1 is the maximum). A digest of the protocol: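 Insect-cell-expressed human CYP2A6 enzyme activity measured by fluorescence intensity 0.5 hour post-dosing. Compounds screened at 10 uM in duplicate, then hits tested singly in concentration series (max 20 uM); acetonitrile baseline.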

The target in experiment [13] is human CYP1A1, CYP1A1 (gene 1543) (UniProt P04798). Briefly: NVS_ADME_hCYP1A1: NovaScreen (NVS) CYP450-related Enzyme Activity (ADME) Assay for human CYP1A1 (AID 2283100; active = hit-call score of the fitted dose curve at least 0.9, where 1 is the maximum). In short, it runs like this:
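Read-out: fluorescence intensity from enzymatic turnover of substrate by recombinant CYP1A1, loss of signal indicating inhibition. Incubation 1 h post-dose. Primary single-point 10 uM in duplicate; actives rerun singly with top concentration 20 uM.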

Experiment [14] addresses human CYP1A2, CYP1A2 (gene 1544) (UniProt P05177). The experiment can be described thus: NVS_ADME_hCYP1A2: NovaScreen (NVS) CYP450-related Enzyme Activity (ADME) Assay for human CYP1A2 (AID 2283102; active = hit-call score of the fitted dose curve at least 0.9, where 1 is the maximum;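 for AC50: potency for inhibition since loss of fluorescence marks reduced CYP1A2 activity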). A digest of the protocol: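 Fluorescence-intensity enzyme activity read-out, taken 0.5 h post-dosing, using insect-cell-derived recombinant CYP1A2 and specific fluorescent substrate. Acetonitrile served as negative control/baseline. Single-concentration duplicate screen at 10 uM, then concentration-response follow-up.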

Experiment [15] can be described thus: BSK_SAg_SRB: Viability Assessment in the BioMAP Diversity Plus: SAg Assay (AID 2283096).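 Note: cells read one day after compound addition; hits may be either gain or loss of signal compared with DMSO.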 Conditions: primary human HUVEC with PBMC. In short, it runs like this: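 Compounds were added to a human vascular co-culture of umbilical vein endothelium and PBMC. After 24 h, parallel cultures were fixed with 10% TCA, stained with 0.1% sulforhodamine B and read at 560 nm. Gain or loss of signal was fitted relative to DMSO.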

Experiment [16] addresses human CYP2B6, CYP2B6 (gene 1555) (UniProt P20813). The experiment can be described thus: NVS_ADME_hCYP2B6: NovaScreen (NVS) CYP450-related Enzyme Activity (ADME) Assay for human CYP2B6 (AID 2283101; active = hit-call score of the fitted dose curve at least 0.9, where 1 is the maximum). A digest of the protocol: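 Recombinant protein, specific fluorescent substrate, read at 1 h post-dosing. Primary: single 10 uM, duplicate; follow-up: concentration series. Activity = signal loss vs acetonitrile baseline, with positive and negative controls on every plate.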

Tumor necrosis factor (Homo sapiens), sequence (P01375 whole entry, looked up): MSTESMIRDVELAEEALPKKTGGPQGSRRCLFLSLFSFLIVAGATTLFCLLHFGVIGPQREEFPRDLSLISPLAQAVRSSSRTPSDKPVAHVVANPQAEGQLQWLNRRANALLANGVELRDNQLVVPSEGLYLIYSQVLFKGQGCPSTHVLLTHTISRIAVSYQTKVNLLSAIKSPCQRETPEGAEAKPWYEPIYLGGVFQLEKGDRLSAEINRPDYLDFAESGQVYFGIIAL
human CYP1A2, CYP1A2 (gene 1544), sequence (P05177 whole entry, looked up): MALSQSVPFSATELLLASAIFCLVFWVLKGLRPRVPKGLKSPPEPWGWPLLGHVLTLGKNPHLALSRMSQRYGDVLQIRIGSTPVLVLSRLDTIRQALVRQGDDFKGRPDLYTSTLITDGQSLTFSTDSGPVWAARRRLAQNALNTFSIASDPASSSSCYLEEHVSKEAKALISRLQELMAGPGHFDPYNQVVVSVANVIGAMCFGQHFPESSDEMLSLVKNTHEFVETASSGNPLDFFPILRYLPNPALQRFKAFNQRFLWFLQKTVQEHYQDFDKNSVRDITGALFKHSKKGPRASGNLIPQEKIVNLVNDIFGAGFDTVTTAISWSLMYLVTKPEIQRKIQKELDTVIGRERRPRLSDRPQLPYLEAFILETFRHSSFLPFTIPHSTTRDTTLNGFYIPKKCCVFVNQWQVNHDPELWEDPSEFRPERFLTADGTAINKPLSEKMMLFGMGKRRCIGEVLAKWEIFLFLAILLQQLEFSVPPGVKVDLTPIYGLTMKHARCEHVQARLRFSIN
E-selectin (Homo sapiens), sequence (P16581 whole entry, looked up): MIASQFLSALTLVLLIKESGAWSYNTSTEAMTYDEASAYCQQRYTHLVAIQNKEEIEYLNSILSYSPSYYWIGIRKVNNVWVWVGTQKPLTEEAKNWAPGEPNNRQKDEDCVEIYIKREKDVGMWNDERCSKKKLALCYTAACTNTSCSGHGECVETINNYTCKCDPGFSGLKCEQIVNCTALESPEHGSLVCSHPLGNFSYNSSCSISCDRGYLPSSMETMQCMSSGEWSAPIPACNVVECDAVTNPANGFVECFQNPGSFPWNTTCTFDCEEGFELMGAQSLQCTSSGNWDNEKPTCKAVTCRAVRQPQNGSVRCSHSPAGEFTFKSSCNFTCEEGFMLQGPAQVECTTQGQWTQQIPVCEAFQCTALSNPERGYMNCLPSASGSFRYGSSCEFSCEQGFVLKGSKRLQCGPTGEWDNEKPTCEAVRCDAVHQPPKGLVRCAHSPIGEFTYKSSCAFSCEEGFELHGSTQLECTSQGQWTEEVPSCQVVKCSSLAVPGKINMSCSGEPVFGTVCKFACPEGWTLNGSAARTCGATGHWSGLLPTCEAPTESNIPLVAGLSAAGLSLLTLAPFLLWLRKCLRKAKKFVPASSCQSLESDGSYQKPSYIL
human CYP2A6, CYP2A6 (gene 1548), sequence (P11509 whole entry, looked up): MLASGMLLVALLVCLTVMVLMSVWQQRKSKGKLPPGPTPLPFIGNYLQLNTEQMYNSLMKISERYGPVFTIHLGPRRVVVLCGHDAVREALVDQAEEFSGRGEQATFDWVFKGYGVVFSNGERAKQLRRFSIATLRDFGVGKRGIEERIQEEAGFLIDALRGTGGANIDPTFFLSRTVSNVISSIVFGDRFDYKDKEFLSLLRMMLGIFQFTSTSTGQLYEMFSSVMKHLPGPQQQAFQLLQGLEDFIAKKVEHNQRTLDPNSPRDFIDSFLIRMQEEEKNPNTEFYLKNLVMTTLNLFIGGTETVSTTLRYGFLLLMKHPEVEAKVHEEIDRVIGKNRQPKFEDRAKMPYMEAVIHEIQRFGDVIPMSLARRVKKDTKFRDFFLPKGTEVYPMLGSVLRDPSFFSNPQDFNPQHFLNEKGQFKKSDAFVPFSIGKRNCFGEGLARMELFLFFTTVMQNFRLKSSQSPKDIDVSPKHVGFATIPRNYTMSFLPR
human CYP1A1, CYP1A1 (gene 1543), sequence (P04798 whole entry, looked up): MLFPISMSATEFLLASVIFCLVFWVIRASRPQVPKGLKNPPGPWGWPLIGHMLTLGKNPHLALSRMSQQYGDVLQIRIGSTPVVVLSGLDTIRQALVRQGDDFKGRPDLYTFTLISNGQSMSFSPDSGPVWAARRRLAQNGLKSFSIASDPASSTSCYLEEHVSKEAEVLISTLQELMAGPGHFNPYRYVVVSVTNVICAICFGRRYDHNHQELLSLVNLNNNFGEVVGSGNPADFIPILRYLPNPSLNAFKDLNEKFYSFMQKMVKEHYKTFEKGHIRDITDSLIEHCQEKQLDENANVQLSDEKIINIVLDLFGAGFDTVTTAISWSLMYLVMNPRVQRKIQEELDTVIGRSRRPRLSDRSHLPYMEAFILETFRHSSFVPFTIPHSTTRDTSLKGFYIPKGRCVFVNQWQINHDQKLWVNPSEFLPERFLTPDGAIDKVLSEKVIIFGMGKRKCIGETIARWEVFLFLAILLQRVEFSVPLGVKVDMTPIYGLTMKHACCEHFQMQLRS
human CYP2B6, CYP2B6 (gene 1555), sequence (P20813 whole entry, looked up): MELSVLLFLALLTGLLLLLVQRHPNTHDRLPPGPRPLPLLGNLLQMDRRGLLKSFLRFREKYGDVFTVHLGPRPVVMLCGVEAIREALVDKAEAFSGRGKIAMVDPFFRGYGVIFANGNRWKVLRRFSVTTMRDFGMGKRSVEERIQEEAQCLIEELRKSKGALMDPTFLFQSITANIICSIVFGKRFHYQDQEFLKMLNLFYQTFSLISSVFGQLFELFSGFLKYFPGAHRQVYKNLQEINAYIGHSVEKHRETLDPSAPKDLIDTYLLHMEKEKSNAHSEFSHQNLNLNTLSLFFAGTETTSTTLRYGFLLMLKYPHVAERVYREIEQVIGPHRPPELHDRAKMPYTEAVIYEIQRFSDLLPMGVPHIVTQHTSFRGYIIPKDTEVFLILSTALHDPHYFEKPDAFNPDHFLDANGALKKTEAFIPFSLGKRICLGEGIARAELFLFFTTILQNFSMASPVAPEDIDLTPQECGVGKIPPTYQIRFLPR

By AC50 is commonly meant the midpoint of the concentration-response curve, whichever way the signal moves. On to `O=[N+]([O-])C(Br)(CO)CO`, for which the result in [1] and in [12] was inactive. Further, the AC50 was 28.9 µM (active) in experiment [2]; 28.4 µM (active) in experiment [3]; 31.7 µM (active) in experiment [4]; 30.1 µM (active) in [5]; 31.3 µM (active) with CD38, CD38 (gene 952); 28.1 µM (active) with CD40, CD40 (gene 958). In addition, the AC50 is 28.5 µM (active) with CD69, CD69 (gene 969); 31.1 µM (active) in [6]; 24.7 µM (active) in experiment [7]; 39.1 µM (active) in experiment [8]; 22.5 µM (active) in experiment [9]; 27.6 µM (active) in [10]. Besides, the AC50 in experiment [11] was 8.35 µM (active); in experiment [13] it was 12.7 µM (active); in experiment [14], 3.15 µM (active).

With `CC(C)(OOC(C)(C)c1ccccc1)c1ccccc1`, the outcome in experiment [1], in [3] and in experiment [12] was inactive. Moreover, the AC50 in experiment [2] is 32.5 µM (active); in [4], 31.7 µM (active); in experiment [5] it was 30.7 µM (active); with CD38, CD38 (gene 952) it was 33.5 µM (active); with CD40, CD40 (gene 958), 31 µM (active); with CD69, CD69 (gene 969), 31.6 µM (active). Moreover, the AC50 in experiment [6] is 33 µM (active); in [7], 37 µM (active); in experiment [8], 31.3 µM (active); in experiment [9], 27 µM (active); in [10], 30.2 µM (active); in experiment [11], 16.4 µM (active). The AC50 in [15] is 32.7 µM (active).

Turning to `Nc1ccc(Cl)cc1N`, the AC50 in experiment [1] was 10 µM (active); in experiment [2] it was 2.96 µM (active); in [5] it was 3.62 µM (active); in the experiment with CD38, CD38 (gene 952), 6.44 µM (active); with CD69, CD69 (gene 969), 3.65 µM (active); in experiment [6], 3.7 µM (active). The half-maximal activity concentration (AC50) in [7] was 8.35 µM (active); in [14], 7.31 µM (active). Besides, the outcome in experiment [3] was “inactive”; in experiment [4] it was “inactive”; with CD40, CD40 (gene 958) it was “inactive”; in experiment [8], “inactive”; in [9], “inactive”; in [10], “inactive”. The result in [11] was inactive.

In the case of `CC(C)(C)C(O)(CCc1ccc(Cl)cc1)Cn1cncn1` (stereo not given), the outcome is “inactive” in experiment [1]; “inactive” in experiment [2]; “inactive” in experiment [3]; “inactive” in experiment [4]; “inactive” in [5]; “inactive” in the experiment with CD38, CD38 (gene 952). Further, the outcome with CD40, CD40 (gene 958) was “inactive”; with CD69, CD69 (gene 969), “inactive”; in experiment [6], “inactive”; in experiment [7], “inactive”; in experiment [8], “inactive”; in experiment [9], “inactive”. Besides, the outcome in [10], in [11], in experiment [15], in experiment [13], in [16] and in [14] was inactive.

As to `CC(C)(C)OOC(=O)c1ccccc1`, the outcome in experiment [1] is “inactive”; in experiment [2], “inactive”; in experiment [3], “inactive”; in [4], “inactive”; in experiment [5] it was “inactive”; with CD38, CD38 (gene 952), “inactive”. The outcome in the experiment with CD69, CD69 (gene 969) was “inactive”; in [6] it was “inactive”; in experiment [7], “inactive”; in experiment [8] it was “inactive”; in experiment [9], “inactive”; in [10], “inactive”. Further, the result in experiment [11] and in experiment [15] was inactive.
